Experimental data: PubChem BioAssay (NCATS)
Inconclusive results are not listed. Calls of active or inactive are those of the source. Unless noted, calls come from the whole dose curve; as a rule, active = well fitted curve in the direction sought with a large enough effect; inconclusive = small, poorly fitted or top-dose-only effect, or another doubt; inactive = no such curve, though single readings can be large; an effect the other way counts as inactive or inconclusive.

Key:
Es-2 = test: Primary qHTS to identify gynecologic anti-cancer compounds using libraries of approved drugs and bioactive compounds (AID 1345084); settings: Gynecologic cancer cell panel viability, ATPlite luminescence, 48 h; series mostly up to 57.5 µM; note: % is set by controls: 0 for no effect and ±100 for the full control effect; nearly all actives have a fitted effect of over 55% in size
Method in brief: (§1)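 In this quantitative HTS, cell killing is estimated from loss of ATP-dependent luciferase light. Cells see five compound concentrations over a 48 h exposure.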

HeLa = test: as above; settings: Gynecologic cancer cell panel viability, ATPlite luminescence, 48 h; series mostly up to 57.5 µM
Method in brief: as §1

Hek293T = test: as above; settings: Gynecologic cancer cell panel viability, ATPlite luminescence, 48 h, control line for the selectivity index; series mostly up to 57.5 µM
Method in brief: as §1

JEG-3 = test: as above; settings: Gynecologic cancer cell panel viability, ATPlite luminescence, 48 h; series mostly up to 57.5 µM
Method in brief: as §1

OV90 = test: as above; settings: Gynecologic cancer cell panel viability, ATPlite luminescence, 48 h; series mostly up to 57.5 µM
Method in brief: as §1

SKOV3 = test: as above; settings: Gynecologic cancer cell panel viability, ATPlite luminescence, 48 h; series mostly up to 57.5 µM
Method in brief: as §1

Tov-21-G = test: as above; settings: Gynecologic cancer cell panel viability, ATPlite luminescence, 48 h; series mostly up to 57.5 µM
Method in brief: as §1

Tov112D = test: as above; settings: Gynecologic cancer cell panel viability, ATPlite luminescence, 48 h; series mostly up to 57.5 µM
Method in brief: as §1

[1] = Drug repurposing screens with cells derived from glioblastoma tumor samples (AID 1345199); settings: GBM patient neurospheres viability, ATP luminescence, 48 h; note: nearly all actives have a fitted effect of over 40% in size; note: potency is the fitted concentration of half-maximal effect; for activity, negative = cell killing: % is set by controls: 0 for no effect and ±100 for the full control effect
Method in brief: (§2)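 Four patient lines of CD133+ GBM neurospheres were screened at several concentrations; hits were retested in those lines plus three slower-growing GBM lines, using 48-hour treatment and ATP-based viability.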

astro = test: as above; settings: viability, ATP luminescence, 48 h; series mostly up to 45.9 µM
Method in brief: as §2

PA-1 = test: Primary qHTS to identify gynecologic anti-cancer compounds using libraries of approved drugs and bioactive compounds (AID 1345084); settings: Gynecologic cancer cell panel viability, ATPlite luminescence, 48 h; series mostly up to 57.5 µM; note: % is set by controls: 0 for no effect and ±100 for the full control effect; nearly all actives have a fitted effect of over 55% in size
Method in brief: as §1

[2] = qHTS assay for small molecule activators of the human pregnane X receptor (PXR) signaling pathway (AID 720659; call rule not given here; note: 0% is about no effect)
[3] = at 45.9 µM (top of the series), tumour line B
[4] = at 45.9 µM (top of the series), tumour line D
[5] = at 46 µM (top of the series), tumour line A
[6] = at 46.1 µM (top of the series), tumour line C
[7] = at 20 µM (top of the series), tumour line C
[8] = at 21.2 µM (top of the series), tumour line B
[9] = at 21.2 µM (top of the series), tumour line D
[10] = at 21.3 µM (top of the series), tumour line A

O=C(O)CCc1nc2ccccc2[nH]1
inactive: Potency (Es-2) | Potency (HeLa) | Potency (Hek293T) | Potency (JEG-3) | Potency (OV90) | Potency (SKOV3) | Potency (Tov-21-G) | Potency (Tov112D) | activity, negative = cell killing [1, 3] -11.4% | activity, negative = cell killing [1, 4] 5.36% | activity, negative = cell killing [1, 5] -40.1% | activity, negative = cell killing [1, 6] -13.5% | Potency (astro)

CNCCc1ccccn1
inactive: Potency (Es-2) | Potency (HeLa) | Potency (Hek293T) | Potency (JEG-3) | Potency (OV90) | Potency (PA-1) | Potency (Tov-21-G) | Potency (Tov112D) | activity, negative = cell killing [1, 7] -4.84% | activity, negative = cell killing [1, 8] -4.42% | activity, negative = cell killing [1, 9] -9.97% | Potency (astro)

O=C(O)C(Cc1cc(I)c(O)c(I)c1)c1ccccc1 (stereo unspecified)
inactive: Potency (Es-2) | Potency (HeLa) | Potency (Hek293T) | Potency (JEG-3) | Potency (OV90) | Potency (SKOV3) | Potency (Tov-21-G) | Potency (Tov112D) | activity, negative = cell killing [1, 3] 4.75% | activity, negative = cell killing [1, 4] -5.57% | activity, negative = cell killing [1, 5] -25.7% | activity, negative = cell killing [1, 6] -25.5%

CC(O)Cn1cnc2c1c(=O)n(C)c(=O)n2C (stereo unspecified)
inactive: Potency (Es-2) | Potency (HeLa) | Potency (Hek293T) | Potency (JEG-3) | Potency (OV90) | Potency (SKOV3) | Potency (Tov-21-G) | Potency (Tov112D) | activity, negative = cell killing [1, 7] 7.77% | activity, negative = cell killing [1, 8] -9.45% | activity, negative = cell killing [1, 9] -12.1% | activity, negative = cell killing [1, 10] -14.4% | Potency (astro)

COc1cc(NS(=O)(=O)c2ccc(N)cc2)ncn1
inactive: Potency (Es-2) | Potency (HeLa) | Potency (Hek293T) | Potency (JEG-3) | Potency (OV90) | Potency (PA-1) | Potency (Tov-21-G) | Potency (Tov112D) | activity, negative = cell killing [1, 7] 5.16% | activity, negative = cell killing [1, 8] 4.65% | activity, negative = cell killing [1, 9] -16.4% | Potency (astro)

COc1cc(C)nc(-n2nc(C)cc2OC)n1
inactive: Potency (Es-2) | Potency (HeLa) | Potency (Hek293T) | Potency (JEG-3) | Potency (OV90) | Potency (PA-1) | Potency (Tov-21-G) | Potency (Tov112D) | activity, negative = cell killing [1, 7] 16.5% | activity, negative = cell killing [1, 8] 1.89% | activity, negative = cell killing [1, 9] -16% | activity, negative = cell killing [1, 10] -15.4% | Potency (astro)

O=C(c1ccc(F)cc1)C1CCN(CCn2c(=S)[nH]c3ccccc3c2=O)CC1
inactive: Potency (Es-2) | Potency (HeLa) | Potency (Hek293T) | Potency (JEG-3) | Potency (OV90) | Potency (SKOV3) | Potency (Tov-21-G) | Potency (Tov112D) | activity, negative = cell killing [1, 3] -29.1%
active: Potency ([1]; tumour line A) 12.6 µM | Potency ([1]; tumour line C) 20.6 µM

Nc1ccc(S(=O)(=O)NCc2ccccc2)cc1
inactive: Potency (Es-2) | Potency (HeLa) | Potency (Hek293T) | Potency (JEG-3) | Potency (OV90) | Potency (PA-1) | Potency (Tov-21-G) | Potency (Tov112D) | activity, negative = cell killing [1, 3] 0.545% | activity, negative = cell killing [1, 4] -1.8% | activity, negative = cell killing [1, 6] -10.5% | Potency (astro)

Cc1ccc(S(=O)(=O)NC(=O)NC2CCCC2)cc1
inactive: Potency (Es-2) | Potency (HeLa) | Potency (Hek293T) | Potency (JEG-3) | Potency (OV90) | Potency (PA-1) | Potency (Tov-21-G) | Potency (Tov112D) | activity, negative = cell killing [1, 3] -10.4% | activity, negative = cell killing [1, 4] -9.83% | activity, negative = cell killing [1, 6] -7.67% | Potency (astro)

O=[N+]([O-])c1cccc(S(=O)(=O)NCCNS(=O)(=O)c2cccc([N+](=O)[O-])c2)c1
inactive: Potency (Es-2) | Potency (HeLa) | Potency (Hek293T) | Potency (JEG-3) | Potency (OV90) | Potency (PA-1) | Potency (Tov-21-G) | Potency (Tov112D) | activity, negative = cell killing [1, 3] -14.3% | activity, negative = cell killing [1, 4] -9.35% | activity, negative = cell killing [1, 6] -36.6% | Potency (astro)

COc1cc([C@H]2Oc3cc([C@H]4Oc5cc(O)cc(O)c5C(=O)[C@@H]4O)ccc3O[C@@H]2CO)ccc1O
inactive: Potency (Es-2) | Potency (HeLa) | Potency (Hek293T) | Potency (JEG-3) | Potency (OV90) | Potency (SKOV3) | Potency (Tov-21-G) | Potency (Tov112D) | activity, negative = cell killing [1, 3] -0.835% | activity, negative = cell killing [1, 4] -13.1% | activity, negative = cell killing [1, 6] -7.07% | outcome [2]

Nc1ccc(C(=O)NCC(=O)O)cc1
inactive: Potency (Es-2) | Potency (HeLa) | Potency (Hek293T) | Potency (JEG-3) | Potency (OV90) | Potency (PA-1) | Potency (Tov-21-G) | Potency (Tov112D) | activity, negative = cell killing [1, 8] -7.61% | activity, negative = cell killing [1, 9] -13.9% | activity, negative = cell killing [1, 10] -13.3% | Potency (astro)

CC(=O)NC(=O)c1ccccc1O
inactive: Potency (Es-2) | Potency (HeLa) | Potency (Hek293T) | Potency (JEG-3) | Potency (OV90) | Potency (PA-1) | Potency (Tov-21-G) | Potency (Tov112D) | activity, negative = cell killing [1, 3] -6.43% | activity, negative = cell killing [1, 4] -8.37% | activity, negative = cell killing [1, 5] -24.9% | activity, negative = cell killing [1, 6] -17.7% | Potency (astro)

Cc1ccc(-c2ncc(Cl)cc2-c2ccc(S(C)(=O)=O)cc2)cn1
inactive: Potency (Es-2) | Potency (HeLa) | Potency (Hek293T) | Potency (JEG-3) | Potency (OV90) | Potency (SKOV3) | Potency (Tov-21-G) | Potency (Tov112D) | activity, negative = cell killing [1, 3] -0.088% | activity, negative = cell killing [1, 4] -1.02% | activity, negative = cell killing [1, 6] -0.632% | Potency (astro)

CC(=O)O[C@]1(C(C)=O)CC[C@H]2[C@@H]3C=C(C)C4=CC(=O)CC[C@]4(C)[C@H]3CC[C@@]21C
inactive: Potency (Es-2) | Potency (HeLa) | Potency (Hek293T) | Potency (JEG-3) | Potency (OV90) | Potency (PA-1) | Potency (Tov-21-G) | Potency (Tov112D) | activity, negative = cell killing [1, 7] -0.988% | activity, negative = cell killing [1, 8] -20.3% | activity, negative = cell killing [1, 9] 13.6% | Potency (astro)

CCCCNC(=O)NS(=O)(=O)c1ccc(N)cc1
inactive: Potency (Es-2) | Potency (HeLa) | Potency (Hek293T) | Potency (JEG-3) | Potency (OV90) | Potency (PA-1) | Potency (Tov-21-G) | Potency (Tov112D) | activity, negative = cell killing [1, 3] -8.59% | activity, negative = cell killing [1, 4] 11% | activity, negative = cell killing [1, 5] -6.54% | activity, negative = cell killing [1, 6] -25.7% | Potency (astro)
